The panel holds about 79,000 compounds, 15% with a hit somewhere; the sample as a whole holds those more often. Active and inactive are the calls of the source. No stated cut-off is given here; in the data, active means growth inhibition above about 70%; inactive means the rest.
What was measured:
[1] = NCI Yeast Anticancer Drug Screen. Data for the rad50 strain (AID 155);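 further: 0% = growth of vehicle-only cultures of the same strain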; conditions: S. cerevisiae rad50 strain growth inhibition, hits give high values
Procedure, shortened: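 Yeast carrying a defined DNA repair defect were exposed to test compounds, and growth was compared with vehicle-treated controls to give percent inhibition.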

[2] = NCI Yeast Anticancer Drug Screen. Data for the mec2-1 strain (AID 157); conditions: S. cerevisiae mec2-1 strain, hits give high values
Procedure, shortened: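 Strain: mec2-1 (DNA repair/cell cycle alteration). Compound exposure, then growth measured; inhibition expressed relative to vehicle.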

[3] = NCI Yeast Anticancer Drug Screen. Data for the sgs1 mgt1 strain (AID 161);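 further: 0% = growth of cultures given vehicle only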; conditions: S. cerevisiae sgs1 mgt1 strain, hits give high values
Procedure, shortened: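 Inhibition of yeast growth, normalised to vehicle-treated controls, is reported for a strain bearing genetic alterations in DNA damage repair.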

[4] = NCI Yeast Anticancer Drug Screen. Data for the cln2 rad14 strain (AID 165);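 further: 0% = growth equal to vehicle treated cultures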; conditions: S. cerevisiae cln2 rad14 strain, hits give high values
Procedure, shortened: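 Compounds are applied to the cln2 rad14 yeast strain, and growth is then compared with that of vehicle-treated cultures to give inhibition.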

[5] = NCI Yeast Anticancer Drug Screen. Data for the bub3 strain (AID 167); conditions: S. cerevisiae bub3 mutant strain, hits give high values
Procedure, shortened: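 Compounds were applied to a genetically altered yeast strain carrying a cell-cycle control defect. Growth inhibition was scored against vehicle-treated controls.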

[6] = NCI Yeast Anticancer Drug Screen. Data for the mlh1 rad18 strain (AID 175); conditions: S. cerevisiae mlh1 rad18 strain growth inhibition, hits give high values
Procedure, shortened: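 Read-out is yeast growth inhibition, calculated against vehicle-only controls. The compound was applied to a strain engineered with DNA damage repair alterations.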

[7] = at 5.0 µM (retest, dose inferred, filed as 0.5)
[8] = at 50.0 µM (retest, dose inferred, filed as 5.0)

Measured: growth inhibition

S=c1sc2ccccc2n1CNc1ccccc1
inactive: [1]; [7] -2% | [1]; [8] 14% | [1]; at 50.0 µM 64.9% | [2]; [7] 0% | [2]; [8] 7% | [2]; at 50.0 µM 68.1% | [3]; [7] 2% | [3]; [8] 53% | [4]; [7] -5% | [4]; [8] -10% | [4]; at 50.0 µM -40.6% | [5]; [7] -1% | [5]; [8] 18% | [6]; [7] 5% | [6]; [8] -11% | [6]; at 50.0 µM 69.3%
active: [3]; at 50.0 µM 72.2% | [5]; at 50.0 µM 74.3%

COC12C=CC(CC1)c1c2c(O)c2ncccc2c1O (stereo not given)
inactive: [1]; [7] -4% | [1]; [8] 67% | [2]; [7] -3% | [2]; [8] 40% | [2]; at 50.0 µM 34.9% | [3]; [7] -5% | [3]; [8] 47% | [4]; [7] -4% | [4]; [8] 23% | [4]; at 50.0 µM 21.9% | [5]; [7] 3% | [6]; [7] -6% | [6]; [8] 52% | [6]; at 50.0 µM 48.3%
active: [1]; at 50.0 µM 78.6% | [3]; at 50.0 µM 72.5% | [5]; [8] 77% | [5]; at 50.0 µM 90.3%

CCOC(=O)c1ccccc1NC(OCC)C(=O)c1ccccc1 (stereo not given) (tested in a mixture with another compound)
inactive: [1]; [7] -5% | [2]; [7] 5% | [2]; [8] 22% | [2]; at 50.0 µM 63.9% | [3]; [7] 1% | [3]; [8] 69% | [4]; [7] -3% | [4]; [8] 12% | [4]; at 50.0 µM 16.2% | [5]; [7] -5% | [6]; [7] 0%
active: [1]; [8] 70% | [1]; at 50.0 µM 75% | [3]; at 50.0 µM 90.8% | [5]; [8] 71% | [5]; at 50.0 µM 70% | [6]; [8] 81% | [6]; at 50.0 µM 90.7%

CN(C)c1ccc(N=Nc2ccc(/C=C3\CCOC3=O)cc2)cc1
inactive: [1]; [7] -4% | [1]; [8] 4% | [1]; at 50.0 µM -3.65% | [2]; [7] -5% | [2]; [8] -1% | [2]; at 50.0 µM 19.4% | [3]; [7] -6% | [3]; [8] -6% | [3]; at 50.0 µM -0.65% | [4]; [7] -3% | [4]; [8] 4% | [4]; at 50.0 µM 37.2% | [5]; [7] -3% | [5]; [8] 7% | [5]; at 50.0 µM -2.45% | [6]; [7] -1% | [6]; [8] 3% | [6]; at 50.0 µM 12.4%

O=[N+]([O-])c1ccc(NC(=S)N/N=C(\c2ccccc2)c2ccccn2)cc1
active: [1]; [8] 73% | [2]; [8] 79% | [3]; [8] 87% | [3]; at 50.0 µM 79.5% | [4]; [8] 75% | [4]; at 50.0 µM 72.1% | [5]; [8] 82% | [5]; at 50.0 µM 80.8% | [6]; [8] 89% | [6]; at 50.0 µM 79.8%
inactive: [1]; [7] 8% | [1]; at 50.0 µM 63.1% | [2]; [7] -32% | [2]; at 50.0 µM 66.2% | [3]; [7] -19% | [4]; [7] 19% | [5]; [7] -5% | [6]; [7] 11%

CCCCCCCCCCCCCC(=O)NO
active: [1]; [7] 97% | [1]; [8] 97% | [1]; at 50.0 µM 89.2% | [2]; [7] 99% | [2]; [8] 98% | [2]; at 50.0 µM 91.3% | [3]; [7] 99% | [3]; [8] 98% | [3]; at 50.0 µM 92.8% | [4]; [7] 89% | [4]; [8] 96% | [4]; at 50.0 µM 88.2% | [5]; [7] 99% | [5]; [8] 98% | [5]; at 50.0 µM 90.2% | [6]; [7] 99% | [6]; [8] 97% | [6]; at 50.0 µM 89.1%

CC(=O)N1C=C2CCC3c4ccccc4NC3C2CC1 (stereo not given)
inactive: [1]; [7] -2% | [1]; [8] 15% | [1]; at 50.0 µM 33.2% | [2]; [7] 1% | [2]; [8] 4% | [2]; at 50.0 µM 4.05% | [3]; [7] -4% | [3]; [8] 13% | [3]; at 50.0 µM 34.5% | [4]; [7] -51% | [4]; [8] 0% | [4]; at 50.0 µM -29.1% | [5]; [7] -11% | [5]; [8] 47% | [5]; at 50.0 µM -4.6% | [6]; [7] -7% | [6]; [8] -2% | [6]; at 50.0 µM 19.1%

COc1ccc2c(c1)CCC/C2=N\NS(=O)(=O)c1c(C)cc(C)cc1C
active: [4]; at 50.0 µM 73.5% | [6]; [8] 75%
inactive: [1]; [7] 15% | [1]; [8] 59% | [1]; at 50.0 µM 26.2% | [2]; [7] 16% | [2]; [8] 60% | [2]; at 50.0 µM -43.2% | [3]; [7] 16% | [3]; [8] 38% | [3]; at 50.0 µM 37.1% | [4]; [7] 8% | [4]; [8] 68% | [5]; [7] 11% | [5]; [8] 52% | [5]; at 50.0 µM 54.8% | [6]; [7] 26% | [6]; at 50.0 µM 5.7%

C(#Cc1ccccc1)Sc1ccccc1
inactive: [1]; [7] 6% | [1]; [8] 4% | [1]; at 50.0 µM 12.9% | [2]; [7] -9% | [2]; [8] 14% | [2]; at 50.0 µM 31.1% | [3]; [7] 1% | [3]; [8] 18% | [3]; at 50.0 µM 65.7% | [4]; [7] 6% | [4]; [8] 6% | [4]; at 50.0 µM 23.1% | [5]; [7] 29% | [5]; [8] 9% | [5]; at 50.0 µM -30.8% | [6]; [7] 4% | [6]; [8] 11% | [6]; at 50.0 µM 56.4%

CCOC(=O)C(/C=N\C(=S)Nc1ccc(Cl)c(Cl)c1)=C(/O)c1ccccc1
active: [1]; at 50.0 µM 83.3% | [3]; at 50.0 µM 75.5% | [4]; at 50.0 µM 78.6% | [5]; at 50.0 µM 78.4% | [6]; at 50.0 µM 81.2%
inactive: [1]; [7] 2% | [1]; [8] 58% | [2]; [7] -3% | [2]; [8] 45% | [2]; at 50.0 µM 69% | [3]; [7] 11% | [3]; [8] 38% | [4]; [7] -8% | [4]; [8] 45% | [5]; [7] 12% | [5]; [8] 35% | [6]; [7] -9% | [6]; [8] 49%
